Laboratory results from PubChem BioAssay AID504339 (National Center for Advancing Translational Sciences (NCATS), 2011).
Among all 390,000 compounds or so, about 17,000 (4.4%) were called active. Not shown: some 8% with an inconclusive outcome. Calls come from the whole dose curve; as a rule, active = well fitted inhibition curve with a large enough effect; inconclusive = small, poorly fitted or top-dose-only effect; inactive = no such curve, though single readings can be large or run the other way. The full list was thinned out, with actives kept by preference.

Molecular target: Lysine-specific demethylase 4A (Homo sapiens) (UniProt O75164)
Assay: qHTS Assay for Inhibitors of JMJD2A-Tudor Domain; note: nearly all actives have a fitted effect of over 50% in size
Details: AlphaScreen JMJD2A-Tudor / H3K4me3 peptide binding; series mostly up to 114 µM
% is set by controls: 0 for no effect and ±100 for the full control effect; potency is the fitted concentration of half-maximal effect.

Chain of Lysine-specific demethylase 4A (Homo sapiens) (O75164 whole entry, looked up, the tested form may be a part): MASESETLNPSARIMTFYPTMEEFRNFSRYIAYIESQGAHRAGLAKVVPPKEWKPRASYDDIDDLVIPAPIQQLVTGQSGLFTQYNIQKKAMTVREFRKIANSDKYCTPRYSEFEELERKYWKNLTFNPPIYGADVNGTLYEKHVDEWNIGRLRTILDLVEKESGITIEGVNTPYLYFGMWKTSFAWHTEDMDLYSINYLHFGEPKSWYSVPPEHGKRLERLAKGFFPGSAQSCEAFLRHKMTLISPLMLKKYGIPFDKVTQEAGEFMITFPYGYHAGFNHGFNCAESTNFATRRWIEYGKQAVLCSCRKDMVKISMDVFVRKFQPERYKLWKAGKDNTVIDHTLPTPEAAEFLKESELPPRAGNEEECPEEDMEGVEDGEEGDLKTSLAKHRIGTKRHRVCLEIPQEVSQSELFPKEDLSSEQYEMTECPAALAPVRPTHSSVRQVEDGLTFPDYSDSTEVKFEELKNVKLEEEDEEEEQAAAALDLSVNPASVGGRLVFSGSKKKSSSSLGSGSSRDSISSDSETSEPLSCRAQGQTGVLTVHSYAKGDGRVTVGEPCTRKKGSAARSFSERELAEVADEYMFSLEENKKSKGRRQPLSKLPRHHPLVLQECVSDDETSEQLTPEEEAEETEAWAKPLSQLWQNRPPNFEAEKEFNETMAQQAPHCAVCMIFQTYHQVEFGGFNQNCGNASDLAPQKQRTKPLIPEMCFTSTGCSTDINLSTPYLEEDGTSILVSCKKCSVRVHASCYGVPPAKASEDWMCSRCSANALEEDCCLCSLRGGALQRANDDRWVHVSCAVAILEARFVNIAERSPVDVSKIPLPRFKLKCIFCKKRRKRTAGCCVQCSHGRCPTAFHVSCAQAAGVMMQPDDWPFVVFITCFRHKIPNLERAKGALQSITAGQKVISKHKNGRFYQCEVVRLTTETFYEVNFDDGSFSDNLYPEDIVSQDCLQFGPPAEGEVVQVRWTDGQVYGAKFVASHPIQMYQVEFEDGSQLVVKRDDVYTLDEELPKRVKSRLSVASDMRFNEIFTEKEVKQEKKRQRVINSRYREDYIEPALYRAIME

Potency, active:
O=C(CN1CCCCCC1)Nc1ccc(Br)cc1[N+](=O)[O-] 44.7 µM, CCc1nnc(NC(=O)C2CC(=O)N(c3ccc4c(c3)OCCO4)C2)s1 (stereo not drawn) 25.1 µM, COc1ccccc1-n1c(-c2cc(-c3ccco3)[nH]n2)n[nH]c1=S 15.8 µM, COc1cc(OC)c2ccc(=O)oc2c1C(CCN1CCN(c2ccccc2)CC1)c1ccc2c(c1)OCO2 (stereo not drawn) 17.8 µM, CCCCCCCCOC1OC(CO)C(O)C(O)C1NC(C)=O (stereo not drawn) 79.4 µM, COc1cc(CN2CCC(C(N)=O)CC2)ccc1OCc1ccccc1 50.1 µM, C#CCOCCOCCOCCNc1nc(N2CCN(C(=O)C([C@@H](C)CC)n3cc(C(N)COC(=O)C(F)(F)F)nn3)CC2)nc(N2CCN(C(=O)[C@H](CCCCN)n3cc(C(N)CC(C)C)nn3)CC2)n1 (stereo partly drawn) 56.2 µM, O=C(Cn1cnc2c(OCc3ccccc3)ncnc21)NCc1nc2ccccc2[nH]1 56.2 µM, S=c1[nH]nc(NCCc2ccccc2)s1 2.51 µM, CCOC(=O)C1=C(c2ccc(OC)cc2)C(=O)c2ccccc2C1=O 39.8 µM, O=S(=O)(NC1CC1)c1ccc2c3c(cccc13)CC2 17.8 µM, COc1ccc(C2Sc3ccccc3NC3=C2C(=O)c2ccccc23)c(OC)c1OC (stereo not drawn) 14.1 µM, O=C(CN1CCN(Cc2ccccc2)CC1)Nc1ccc(F)c(F)c1 6.31 µM, Cc1sc2ncn(CC(=O)NCCN(C)C)c(=O)c2c1S(=O)(=O)N1CCC(C)CC1 22.4 µM, CC(C)=CCCC1(C)C=Cc2c(ccc3c2[nH]c2cc(O)c(C)cc23)O1 (stereo not drawn) 44.7 µM, CCOc1ccc(-c2n[nH]c(=S)n2/N=C/c2cc3c(cc2[N+](=O)[O-])OCO3)cc1 17.8 µM, Cn1nnc(NC(=S)NC(=O)c2ccccc2)n1 5.01 µM, O=C(CNCc1ccco1)Nc1cc(S(=O)(=O)N2CCOCC2)ccc1N1CCCC1 79.4 µM, CC(=O)N1CCN(c2ccc(NCc3ccc(C(C)C)cc3)cc2)CC1 44.7 µM, COCCCNCC(=O)Nc1sc(C)c(C)c1C(=O)OC 28.2 µM

Potency, inactive:
CCCN1CCN(CCCNC(=O)c2ccc3nc(Cc4ccccc4)oc3c2)CC1, CCOc1cccc(NC(=O)CSc2ncc(-c3ccc(Cl)cc3)[nH]2)c1, CCOC(=O)c1ccc(NC(=O)Cn2cc(S(=O)(=O)Cc3ccccc3F)c3ccccc32)cc1, NC(=O)CSc1nc2c(oc3ccccc32)c(=O)n1Cc1ccccc1, O=C(COc1ccccc1Cl)N1CCCCCCC1, C=CCn1c(=S)sc2c(=O)[nH]c(C)nc21, CC(=O)N1CCN(CC(c2ccccc2)c2ccccc2)CC1, CC(=O)Nc1cc(C(=O)NCc2ccc(F)cc2Cl)ccc1Sc1ccc(Cl)cc1, COc1ccc(C2=Nn3c(nnc3-c3ccccc3O)SC2)cc1, Cc1sc2nc(CSCC(=O)NC3CCCCC3)[nH]c(=O)c2c1C, Cc1cccc(NC(=O)C2CCCN2S(=O)(=O)c2cccc3nsnc23)c1C (stereo not drawn), O=C(CSc1cccc2cccnc12)N/N=C/c1cccnc1, CC(C)C12CN3CC(C(C)C)(CN(C1)C3c1ccc(OCc3ccccc3)cc1)C2=O (stereo not drawn), O=C(CN1CCCCCC1)Nc1ccc(Cl)cc1F, CC1Cc2cc(S(=O)(=O)CCC(=O)Nc3ccc(F)c(Cl)c3)ccc2N1C(=O)C1CC1 (stereo not drawn), CCOc1ccc(NC(=O)CSc2c3c(nc4ccccc24)CCCC3)cc1, COc1ccc(OC)c(CN2CCN(C(=O)CNC(=O)c3cc(C)cc(C)c3)CC2)c1, COc1cc(NC(=O)Cn2c(=O)n(Cc3ccco3)c(=O)c3oc4ccccc4c32)cc(OC)c1, COc1ccccc1N1CCN(Cc2cc(OC)c3c(c2)OCO3)CC1, S=C(NCCc1ccccc1)NCc1ccccc1Cl, COc1ccccc1CNS(=O)(=O)c1cc(Br)cc2c1N(C(C)=O)C(C)C2 (stereo not drawn), N#Cc1c(-c2ccc(Cl)cc2)c2c([nH]c1=S)CCCC2, CC1CCN(S(=O)(=O)c2ccc3c(c2)N(CC(=O)NCc2ccccc2Cl)C(=O)CO3)CC1, Cc1ccc2c(Cl)c(C(=O)NCCCn3ccnc3)sc2c1, COCCNC(=O)CSc1nc(-c2ccccc2)[nH]c1-c1ccc(C)cc1, OCc1ccc(OCCCOc2cccc3cccnc23)cc1, Cc1nc2ccn(Cc3cccnc3)c(=O)c2cc1C(=O)N1CCN(c2ccccc2F)CC1, COC(=O)c1cc(NC(=O)CN2CCN(C(C)=O)CC2)cc(C(=O)OC)c1, CCc1cccc(NC(=O)CSc2nccn2C)c1, COc1ccc(CN2CCN(C(=O)CCC(=O)Nc3nnc(C(C)C)s3)CC2)cc1F, O=C(NCCc1ccccc1)C(=O)NCC(c1ccco1)S(=O)(=O)c1ccccc1 (stereo not drawn), Cc1ccc(CNC(=O)C2(C(F)(F)F)C/C(=C\Cc3ccccc3)CCCO2)o1 (stereo not drawn), Cc1ccc2nc(/C(C#N)=C/c3ccccc3F)[nH]c2c1, O=C(CN1C(=O)CCn2nc(-c3ccccc3)cc21)NCc1ccccc1, O=C(Nc1nnc(C2CC(=O)N(c3ccc(Cl)cc3)C2)s1)c1ccco1 (stereo not drawn), COC(=O)CC1=NN(c2ccccc2)C(=O)C1, CC(=O)c1ccc(NC(=O)c2nc3nc(C)cc(C(F)F)n3n2)cc1, COc1ccc(N2CCC(N3CCN(C)C(CCO)C3)CC2)cc1 (stereo not drawn), CCOc1ccc(CNC(=O)C2CCN(c3nnc(-n4cccc4CNc4ccc(C)cc4)s3)CC2)cc1OC, Cc1ccc(C)c(NC(=O)Cn2ccn(-c3ccc(F)cc3)c(=O)c2=O)c1, CCCCN(C)S(=O)(=O)c1ccc(C(=O)Nc2sc3c(c2C(N)=O)CC(C)(C)NC3(C)C)cc1, COC(=O)c1ccccc1NC(=O)c1ccc2c(=O)n3c(nc2c1)CCCCC3, CCc1nnc(NC(=O)c2ccc(S(=O)(=O)NC3CCCCC3)cc2)s1, COc1ccc(CCNC(=O)CCc2c(C)nc3c(c(C)nn3-c3ccc(C)c(C)c3)c2C)c(OC)c1OC, CCOC(=O)N1CCN(C(=O)C(=O)Nc2sc3c(c2C#N)CC(C)(C)OC3)CC1, O=C(Nc1cc(C(F)(F)F)ccc1Cl)c1ccc2c(c1)CCN2S(=O)(=O)c1ccccc1, CCC1=Nc2cc(C(=O)NCCCOC(C)C)ccc2Sc2ccc(C)cc21, COc1ccc(OCC(=O)Nc2ccc(N3CCC(C)CC3)cc2)cc1, CCOC(=O)c1c(S(=O)(=O)N2CCCC(C(=O)NCc3ccc(F)cc3)C2)c(C)n(CC)c1C (stereo not drawn), Cc1ccc2nc(NC(=O)c3nc(SCc4ccccc4F)ncc3Cl)sc2c1, NS(=O)(=O)c1ccc(NC(=O)CSc2nnc3c(n2)[nH]c2ccccc23)cc1, O=C(CC1N=C2c3ccccc3N=C(SCc3cccc(Cl)c3)N2C1=O)NCc1ccc2c(c1)OCO2 (stereo not drawn), COc1cccc(CNC(=O)CCc2nc(-c3ccc(C)cc3)no2)c1, COc1cccc(-n2c(=S)sc3c(=O)n(-c4ccccc4OC)c(SCC4OCCO4)nc32)c1, COc1ccc(CNC(=O)Cn2nnc(-c3ccc(S(C)(=O)=O)cc3)n2)cc1, Cc1ccc(Cl)cc1NC(=O)Cc1ccc(-n2c(C)nc3cccnc32)cc1, CCOc1ccccc1CNC(=O)Nc1cn(CC(C)C)c(=O)c2ccccc12, Cc1ccc(Cc2nc3ccccc3nc2SCC(=O)Nc2cccc(C(F)(F)F)c2)cc1, Cc1ccc(S(=O)(=O)NCc2nc3nc(C)cc(C)n3n2)cc1, COc1cc(NC(=O)c2nc3ccccc3nc2C)cc(OC)c1OC, Cc1c(NC(=O)c2cc(=O)c3ccccc3o2)c(=O)n(-c2ccccc2)n1C, CCc1ccc(NC(=O)N2CCN(C(=O)c3nsc4ccccc34)CC2)cc1, CSc1ncccc1C(=O)Nc1ccc(C)cn1, CCCN1C(=O)C(O)(CC(=O)c2ccc(CC)cc2)c2cc(Br)ccc21 (stereo not drawn), Cc1cc(C)cc(OC(C)C(=O)Nc2nc3c(s2)CCCC3)c1 (stereo not drawn), CSCc1ccc(C(=O)Nc2cc(C)cc(C)c2)cc1, Cc1ccc(N2CC(C(=O)Nc3ccc(N(C)C)cc3)CC2=O)cc1Cl (stereo not drawn), Cc1ccccc1Nc1c(-c2ccccc2)nc2ncccn12, COC(=O)C1=C(c2ccccc2)c2ccccc2S(=O)(=O)N1CC(=O)Nc1ccccc1C(F)(F)F, N#Cc1nc(Nc2cccc(Cl)c2)nc(NC2CCCC2)n1, CC1=C(C(=O)N2CCN(c3cccc(C(F)(F)F)c3)CC2)C2(CCCCC2)OC1=O, O=C(NC(=S)Nc1cc(C(F)(F)F)ccc1N1CCOCC1)c1ccc(-c2cccc(Cl)c2)o1, c1ccc(Cn2nnc3c(N4CCCCC4)ncnc32)cc1, O=C(Nc1ccccc1Br)c1cc(CN2CCCC2)on1, COc1ccc(Cl)cc1N(C)C(=O)c1cc2c(=O)oc3ccc(C)cc3c2s1, Cc1ccc(Cl)cc1NC(=O)CCC(=O)N1CC(C)Sc2ccccc21 (stereo not drawn), CC1=C(C(=O)OCC(C)C)C(c2ccc(OCc3ccccc3)cc2)N2C(=O)CCSC2=N1 (stereo not drawn), Cc1cc(N2CCN(c3cccc(C(F)(F)F)c3)CC2)n2nc(-c3ccccc3)nc2n1, CCN(CC)CCN(C(=O)c1cccc([N+](=O)[O-])c1)c1nc2ccc(OC)cc2s1, COc1cccc(-c2nnc3n(CCc4ccccc4)c(=O)c4ccccc4n23)c1O, Cn1c(COc2ccccc2C(C)(C)C)nc2ccccc21, COc1ccc(CNc2nc(-c3ccc(Cl)cc3)cc(C(F)(F)F)n2)cc1

Activity change, negative = inhibition, inactive:
Cc1cccc(N2CCN(C(c3ccccc3)c3nnnn3CC3CCCO3)CC2)c1C (stereo not drawn) -8.9% [at 11.4 µM]
